In all, about 290,000 compounds went through this assay and about 11,000 (3.8%) were called active.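 How the source made its calls: active means mean replicate inhibition above about 79%, with every replicate also reaching it (limit read from the data); inconclusive means only one of the two criteria met; inactive means mean below limit and not every replicate reaching it.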 The list comes from a sample in which actives are over-represented; it also holds similar structures and randomly drawn compounds.
Target: FAD-linked sulfhydryl oxidase ALR (Homo sapiens) (UniProt P55789)
Sequence (P55789 whole entry, looked up): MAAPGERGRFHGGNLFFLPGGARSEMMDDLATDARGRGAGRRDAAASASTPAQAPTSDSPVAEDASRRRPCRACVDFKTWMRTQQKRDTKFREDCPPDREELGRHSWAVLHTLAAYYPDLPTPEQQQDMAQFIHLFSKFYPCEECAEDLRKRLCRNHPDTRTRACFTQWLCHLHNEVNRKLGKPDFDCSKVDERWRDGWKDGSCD
Assay: ALR-catalysed DTT oxidation blockers – biochemical, H2O2 detection, HRP-luminol luminescence, single point, primary screen (AID 485317)
Conditions: purified ALR, hits give high values, concentration not given here

inhibition, active:
COc1ccc(Oc2cn[nH]c2-c2ccc(OC)cc2O)cc1 97.1%
CCOC(=O)c1c(NC(=O)C(C)Sc2c[nH]c3ccccc23)sc2c1CCC2 (stereo not drawn) 94.5%
N#Cc1c(-c2ccccc2)nc(SCc2cccc(C(F)(F)F)c2)[nH]c1=O 86.8%
Cc1cc(C)cc(C(=O)NC2C(=O)N3C(C(=O)O)=C(CSc4nnc(C)s4)CSC23)c1 (stereo not drawn) 98%
COc1cc(/C=C/C(=O)OCC(=O)NCCCc2ccccc2)ccc1O 92.7%
Cn1cc(Cl)c(C(=O)NNC(=S)Nc2cccc(Cl)c2)n1 89.2%
Cc1ccc(Nc2nc(-c3ccc(O)cc3O)cs2)nc1 98.8%
Oc1ccc(N=Cc2c(O)ccc3ccccc23)cc1 99.5%
Cn1sc(NC(=O)c2ccccc2)nc1=O 88.6%
Cc1cc(O)ccc1NC1=CC(=O)CC(C)(C)C1 92.3%
CC(C)CCNc1nc(N2CCCC2)c2c(c1C#N)CCN(C)C2 89.2%
Cc1ccc(C(=O)N/C(=C/c2cccs2)C(=O)N2CCCCC2)cc1 88.2%
Cc1noc(NS(=O)(=O)c2ccc(N/C=C/C(=O)c3ccccc3)cc2)c1C 85.4%
CC(=O)Nc1cccc(NC(=O)CSc2nccn2Cc2ccc(F)cc2)c1 98.1%
COC(=O)/C=C/C(=O)NCc1ccco1 79.8%
CN1CCN(c2nc(Nc3ccc(O)cc3)nc3ccccc23)CC1 98.9%
O=C(/C=C/c1ccc([N+](=O)[O-])cc1)NCCSCc1ccco1 98.4%

inhibition, inactive:
CCCN1C2CCCC1CC(NC(=O)c1cccc(OC)c1)C2 (stereo not drawn) -4.94%
Cc1ccc(NC(=O)CSc2nc(=O)n(CCN(C)C)c3c2CCCC3)c(C)c1 5.62%
CCOC(=O)C1Nc2ccc(C(F)(F)F)cc2C2C=CCC12 (stereo not drawn) -11.3%
CCn1c(SCC(=O)N/N=C/c2ccncc2)nc2ccccc21 -3.78%
Cc1nc2cc(NC(=O)NC3CC3)ccc2n1C 50.8%
O=S(=O)(O)Oc1c[nH]c2ccccc12 -3.63%
CC(C)CN(C(=O)c1ccc2c(c1)OCO2)C1CCS(=O)(=O)C1 (stereo not drawn) 3.07%
CCc1noc(C)c1C(=O)Nc1nc(-c2ccccc2)cs1 -1.08%
Cc1ccc(S(=O)(=O)N2CCCCC2)cc1NC(=O)[C@@H]1CCCN1C(=O)c1cccs1 -6.24%
N/C(Cc1ccc([N+](=O)[O-])cc1)=N\OC(=O)COc1ccc2ccccc2c1 -17.6%
O=S(=O)(NCCCc1ccccc1)c1ccc(Br)cc1 2.4%
COCCn1c(SCC(=O)Nc2ccccc2F)nc2c(c1=O)SCC2 23.5%
COc1ccc(C(=NN)c2ccc(OC)cc2)cc1 0.931%
Cc1ccc(NS(=O)(=O)c2ccc(C(C)C)cc2)cc1S(=O)(=O)N1CCOCC1 4.5%
COc1cccc(CNC(C)C(=O)Nc2ccc(S(=O)(=O)N3CCCC3)cc2)c1 (stereo not drawn) -0.631%
COc1cc(OC)cc(-c2sc3ccc(OC)cc3c2-c2ccc3cc[nH]c3c2)c1 0.621%
COc1ccc(S(=O)(=O)Nc2ccc3c(c2)OCO3)cc1Cl 9.92%
COc1cc2cc(C(=O)N/N=C/c3cccc(OC)c3OC)[nH]c2cc1OC 15.9%
O=C(NCCc1ccccc1)c1ccc2c(c1)N(Cc1ccccc1)CCS2 10.1%
COc1ccc(S(=O)(=O)N2CCCCC2)cc1NC(=O)COc1ccccc1 -4.75%
COc1ccc(-c2csc3ncnc(N4CCN(S(=O)(=O)c5cccc(F)c5)CC4)c23)cc1 0.272%
Cc1ccsc1C(=O)OCC(=O)NCCc1ccccc1 -5.18%
O=C(CSc1n[nH]c(-c2cccnc2)n1)Nc1ccc(Cl)cc1 5.84%
O=C(O)/C=C/C(=O)Nc1ccc(F)cc1F 5.9%
O=C(OCCOCn1cc(Br)c(=O)[nH]c1=O)c1ccccc1 18.4%
C[C@H](OC(=O)n1ccnc1)[C@@H]1O[C@@]2(C)CCC[C@@H]1O2 4.53%
Brc1ccc(CN2CC[C@H]3C=CCc4cccc(c43)C2)cc1 -17.1%
CC(C)(C)NC(=O)NCc1ccco1 6.08%
O=C(COc1ccc(Br)cc1F)NCC1(N2CCCCC2)CCCCC1 2.53%
C=CCC1=C/C(=C\c2c(N)n3nc(CC(=O)N4CCOCC4)sc3nc2=O)C=C(OC)C1=O 54.3%
CN=C(Nc1cccc(S(=O)(=O)N2CCOCC2)c1)c1ccccc1 -1.77%
CC1O[C@@H](OC2C(O)C(C)O[C@H](OC(=O)[C@]34CCC(C)(C)C[C@H]3C3=CCC5[C@@]6(C)CC(O)C(O[C@@H]7OC(CO)C(O)[C@@H](O)[C@@H]7O)[C@@](C)(C(=O)O)C6CC[C@@]5(C)[C@]3(CO)CC4)C2O[C@H]2OC(C)[C@@H](O[C@@H]3OCC(O[C@@H]4OC(CO)C(O)[C@H](O)C4O)[C@@H](O)[C@@H]3O)[C@H](O)C2O)C(O)C(O)C1O (stereo partly drawn) 22.9%
Cc1ccc(NC(=O)C(c2ccccc2)N2CCN(C(=O)c3ccco3)CC2)cc1 (stereo not drawn) -2.06%
COc1ccc(C(=O)c2c3ccc([N+](=O)[O-])cc3[n+]([O-])n2CCCN)cc1 -50.8%
Cc1ccc(F)cc1S(=O)(=O)Nc1cccc(C(=O)N2CCCC(C(N)=O)C2)c1 (stereo not drawn) -5.56%
Cc1cc(NC(=O)CSc2nc(=O)cc(N)n2-c2ccc(F)cc2)no1 -1.5%
N#Cc1cccc(Nc2c3c(nc4ccccc24)CCCC3)c1 -9.75%
Cc1ccc(CNC(=O)c2cccc3c2C(=O)c2ccc(N4CCC(C)CC4)cc2S3(=O)=O)cc1 3.52%
CC(OC(=O)c1ccc(S(=O)(=O)N2CCOCC2)cc1)c1ccccc1 (stereo not drawn) -21.1%
Cc1cccc(NC(=O)CN2C(=O)c3ccccc3C2=O)c1C 2.16%
COc1ccc(-c2nc3c(s2)CCc2onc(-c4ccc(Br)cc4)c2-3)cc1 -11%
Cc1cccc(NC(=O)CSc2nc3[nH]ncc3c(=O)[nH]2)c1 1.74%
Cc1cccc(NC(=O)CSc2nc3c(c(=O)[nH]2)CCCC3)c1C -5.33%
O=C(COc1ccc2oc3c(c2c1)CCCC3)Nc1ccccn1 -9.11%
O=C(CN1CCOCC1)Nc1cc(Cl)ccc1Cl -11.6%
CCCn1c(C)cc(-c2csc(NC(=O)CCc3nc4ccccc4c(=O)[nH]3)n2)c1C -8.89%
Cc1nc(C)c(-c2csc(NCCc3ccccc3)n2)s1 24%
CN(CC(=O)NC1CCCC1)S(=O)(=O)c1cnc[nH]1 -4.3%
O=C(N/C(=C\c1ccc(F)cc1)C(=O)N1CCCCCC1)c1ccccc1 39.9%
COc1cc2ccccc2cc1C(=O)Nc1ccc(N2CCOCC2)cc1 -0.59%
CC(C)(C)OC(=O)C[C@@H]1C/C=C\C[C@@H](CC(=O)N[C@@H](CO)Cc2ccccc2)C(=O)N2CCC[C@H]2COC1=O -8.71%
CCOC(=O)c1cccc(NC(=O)CCc2nnc3ccc(N4CCOCC4)nn23)c1 26.9%
S=c1[nH]nc(-c2cc(-c3ccsc3)n[nH]2)n1-c1ccccc1 67.2%
CCOC(=O)COc1ccc([N+](=O)[O-])cc1 3.19%
COc1cccc(NC(=O)Cn2c3ccc(F)cc3c3nc4n(c(=O)c32)CCS4)c1 -3.06%
CCOc1ccc(NS(=O)(=O)c2ccc(Cl)c(C(=O)N(C)Cc3cccnc3)c2)cc1 -9.87%
Cc1ccc(NC(=O)CCNC(=O)c2ccc([N+](=O)[O-])cc2)cc1S(=O)(=O)N1CCOCC1 -6.28%
CC(C)Oc1ccc(C(=O)NCC(=O)Nc2ccc3c(c2)CCC3)cc1 1.47%
COc1ccc(N2CCN(C(=O)CN3C(=O)COc4ccccc43)CC2)cc1 38%
COc1ccc(N2CCN(C(CNS(=O)(=O)c3ccc(C)cc3)c3ccccc3)CC2)cc1 (stereo not drawn) -0.191%
CCOC(=O)c1c(C)[nH]c(C(=O)OCC(=O)c2ccc(OC)cc2OC)c1C -8.98%
NC(=O)c1c(NC(=O)CSc2nnc(-c3ccco3)n2N)sc2c1CCCC2 9.78%
Cc1ccc(NC(=O)C2CC(=O)N(c3ccc4c(c3)OCCO4)C2)cc1S(=O)(=O)N1CCCCCC1 (stereo not drawn) -0.304%
O=C(NCC(c1cccs1)N1CCOCC1)c1cc(Cl)ccc1[N+](=O)[O-] (stereo not drawn) -35.8%
Nc1ccccc1/C=N\N=C/c1ccccc1N -2.8%
O=C(N/N=C/c1c[nH]c2ccccc12)c1ccccc1O 41.8%
C[C@H]1CCC(=O)N([C@H](CSc2ccccc2)Cc2ccccc2)CC1 -5.54%
COc1ccc(NC(=O)CSc2nnc(-c3cccs3)n2Cc2ccco2)cc1OC -13.2%
Cn1cccc1C(=O)OCC(=O)c1ccc(Br)s1 0.737%
COc1ccc(C(=O)NCc2ccccc2C)cc1S(=O)(=O)NC1CCCC1 -15.1%
C=CCn1c(SCc2csc(C)n2)nc2scc(-c3ccc(C)o3)c2c1=O 16.6%
CCCC[C@@H]1CN=C(N)N1CCc1cc(C(F)(F)F)cc(C(F)(F)F)c1 -42.9%
O=C(CSc1ncn[nH]1)Nc1ccc(Br)cc1Br -5.94%
COc1ccc(/C=N/NC(=O)c2cc(-c3cccc(C)c3)nc3ccccc23)cc1O 12.4%
O=C(NCCCN1CCCC1=O)c1cccc(S(=O)(=O)NCc2ccccc2)c1 0.0635%
COc1ccc(CCNC(=O)C(=O)NCC2CCCN2S(=O)(=O)c2cccs2)cc1OC (stereo not drawn) -2.42%

From PubChem BioAssay AID485317 (Broad Institute, 2010)
